Assay [1] is described as follows: qHTS assay to test for compound auto fluorescence at 535 nm (green) in HEK293 cells (AID 720680).
The nature of assay [2]: qHTS assay to test for compound auto fluorescence at 460 nm (blue) in HEK293 cell free culture (AID 720681). Put shortly: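 Compounds were added to cell-free DMEM with 10% FBS and fluorescence read directly. The blue channel used 405 nm excitation and 460 nm emission, with triamterene as the reference fluorophore.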
A short description of assay [3]: qHTS assay to test for compound auto fluorescence at 535 nm (green) in HEK293 cell free culture (AID 720682). Put shortly: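 Steps: dispense DMEM/10% FBS into empty wells; pin in compound or DMSO; measure fluorescence at 485/535 nm. Values are fluorescein equivalents.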
Assay [4] in a line: qHTS assay to test for compound auto fluorescence at 590 nm (red) in HEK293 cell free culture (AID 720683). In short, it runs like this: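 Cell-free wells of DMEM with 10% FBS received compound, and intrinsic fluorescence was read at excitation/emission 540/590 nm. Values expressed as equivalence to Rose Bengal sodium.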
The nature of assay [5]: qHTS assay to test for compound auto fluorescence at 590 nm (red) in HepG2 cell free culture (AID 720684). In short, it runs like this:
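Compound was pinned into wells holding MEM with 10% FBS and no cells, and red fluorescence was read at Ex/Em 540/590 nm. Signal is expressed as auto fluorescence equivalency relative to Rose Bengal sodium.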

Assay [6] can be described thus: qHTS assay to test for compound auto fluorescence at 460 nm (blue) in HepG2 cell free culture (AID 720685). Put shortly: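 Compound (23 nL) or DMSO pinned into cell-free MEM with 10% FBS; blue fluorescence read at 405/460 nm excitation/emission, expressed as auto-fluorescence equivalency to triamterene.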
Assay [7] in a line: qHTS assay to test for compound auto fluorescence at 535 nm (green) in HepG2 cell free culture (AID 720686).
Assay [8] is described as follows: qHTS assay to test for compound auto fluorescence at 460 nm (blue) in HepG2 cells (AID 720687). Put shortly:
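HepG2 cells in MEM with 10% FBS, attached overnight at 37 C, were exposed to compound or DMSO for 1 hr at 37 C, 5% CO2. Blue fluorescence was read at 405/460 nm, with triamterene as reference fluorophore.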

Assay [9] can be described thus: qHTS assay to identify small molecule antagonists of the glucocorticoid receptor (GR) signaling pathway - cell viability counter screen (AID 720693). Further: nearly all actives have a fitted effect of over 55% in size. Further: potency means the concentration at half of the fitted maximal effect.
The nature of assay [10]: qHTS assay for identifying genotoxic compounds that show differential cytotoxicity against isogenic chicken DT40 cell lines with known DNA damage response pathways - Rev3 mutant cell line (AID 743014). Further: nearly all actives have a fitted effect of over 55% in size. Further: potency means the concentration at half of the fitted maximal effect.
Assay [11] in a line: qHTS assay for identifying genotoxic compounds that show differential cytotoxicity against isogenic chicken DT40 cell lines with known DNA damage response pathways - Rad54/Ku70 mutant cell line (AID 743015). Further: nearly all actives have a fitted effect of over 60% in size. Further: potency means the concentration at half of the fitted maximal effect.
Assay [12] in a line: qHTS assay to identify small molecule antagonists of the androgen receptor (AR) signaling pathway - cell viability counter screen (AID 743033; further: nearly all actives have a fitted effect of over 45% in size; further: potency means the concentration at half of the fitted maximal effect).
Assay [13] is described as follows: qHTS assay to identify small molecule antagonists of the androgen receptor (AR) signaling pathway using the MDA cell line - cell viability counter screen (AID 743041; further: nearly all actives have a fitted effect of over 45% in size; further: potency means the concentration at half of the fitted maximal effect). In short, it runs like this:
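MDA-kb2 AR-luc cells (MMTV-luciferase, AR/GR responsive) treated with compounds plus R1881 agonist for 16 h at 37C. CellTiter-Fluor added at 15.5 h; fluorescence read after 30 min in the same wells.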

In assay [14] the target is Glucocorticoid receptor (Homo sapiens) (UniProt P04150). Put plainly: qHTS assay to identify small molecule agonists of the glucocorticoid receptor (GR) signaling pathway (AID 720691; active means well fitted activation curve with a large enough effect in the signal ratio in the repeat runs, not every such curve was filed as active; the % refers to the signal ratio). Particulars: GR-bla HeLa, beta-lactamase reporter ratio, 18 h; activation: at 62.4 µM (top of the series). In short, it runs like this: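 GR-bla HeLa cells carrying a GRE-driven beta-lactamase reporter, exposed to compounds for 18 h at 37 C. Reporter activation read as fluorescence after 2 h with LiveBLAzer B/G FRET substrate at room temperature.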
Chain of Glucocorticoid receptor (Homo sapiens) (P04150 whole entry, looked up): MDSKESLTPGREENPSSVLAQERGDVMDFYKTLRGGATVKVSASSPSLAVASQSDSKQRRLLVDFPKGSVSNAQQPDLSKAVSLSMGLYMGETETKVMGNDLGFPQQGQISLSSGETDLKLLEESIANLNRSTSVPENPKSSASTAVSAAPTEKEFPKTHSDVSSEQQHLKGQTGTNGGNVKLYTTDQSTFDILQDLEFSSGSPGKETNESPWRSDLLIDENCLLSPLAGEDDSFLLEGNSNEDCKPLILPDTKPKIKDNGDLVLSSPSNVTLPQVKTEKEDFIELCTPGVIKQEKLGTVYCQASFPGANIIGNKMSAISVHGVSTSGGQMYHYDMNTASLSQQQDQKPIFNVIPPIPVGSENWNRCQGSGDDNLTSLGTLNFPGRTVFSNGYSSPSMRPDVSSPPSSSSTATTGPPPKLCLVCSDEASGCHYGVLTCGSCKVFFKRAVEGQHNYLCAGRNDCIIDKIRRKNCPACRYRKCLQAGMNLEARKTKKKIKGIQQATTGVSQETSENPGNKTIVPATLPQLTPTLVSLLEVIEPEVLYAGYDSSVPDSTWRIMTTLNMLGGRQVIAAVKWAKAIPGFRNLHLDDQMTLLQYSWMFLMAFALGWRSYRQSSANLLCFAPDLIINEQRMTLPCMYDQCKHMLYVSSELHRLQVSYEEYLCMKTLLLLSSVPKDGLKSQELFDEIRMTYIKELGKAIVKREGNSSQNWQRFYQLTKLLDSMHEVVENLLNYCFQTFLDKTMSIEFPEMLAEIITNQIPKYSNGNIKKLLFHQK

Assay [15] shares this target. In words: qHTS assay to identify small molecule antagonists of the glucocorticoid receptor (GR) signaling pathway (AID 720692; active means well fitted inhibition curve with a large enough effect in the signal ratio in the repeat runs, not every such curve was filed as active; the % refers to the signal ratio). In short, it runs like this:
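GR-bla HeLa cells carrying a GRE-driven beta-lactamase reporter received compound after 4 h plating, then dexamethasone (5 nM final). After 18 h at 37C, the FRET substrate was loaded for 2 h at room temperature and fluorescence read.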

The nature of assay [16]: qHTS assay for identifying genotoxic compounds that show differential cytotoxicity against isogenic chicken DT40 cell lines with known DNA damage response pathways - wild type cell line (AID 743012). Further: nearly all actives have a fitted effect of over 60% in size. Further: potency means the concentration at half of the fitted maximal effect. In short, it runs like this:
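Wild-type DT40 cells (300/well) exposed to compounds for 40 hours at 37 C/5% CO2. Viability read by CellTiter-Glo luminescence after 30 min at room temperature.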

The target in assay [17] is Androgen receptor (Homo sapiens) (UniProt P10275). Put plainly: qHTS assay to identify small molecule antagonists of the androgen receptor (AR) signaling pathway (AID 743035; active means well fitted inhibition curve with a large enough effect in the signal ratio in the repeat runs, not every such curve was filed as active; the % refers to the signal ratio; further: potency means the concentration at half of the fitted maximal effect). Put shortly:
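HEK293 cells stably carrying UAS-beta-lactamase reporter, 2,000/well, given compounds plus R1881 agonist and incubated 16 h at 37C. LiveBLAzer B/G FRET substrate then added for 2 h at room temperature before fluorescence reading.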

The target is the same in assay [18]. In words: qHTS assay to identify small molecule agonists of the androgen receptor (AR) signaling pathway (AID 743036; active means well fitted activation curve with a large enough effect in the signal ratio in the repeat runs, with a control signal flat, not every such curve was filed as active; the % refers to the signal ratio). In short, it runs like this:
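Reporter line: GeneBLAzer AR-UAS-bla-GripTite (HEK293). Steps: plate cells, 4 h rest, add compounds, 16 h at 37C, add LiveBLAzer B/G substrate, 2 h at RT, read fluorescence.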

For assay [19] the target is unchanged. Put plainly: qHTS assay to identify small molecule agonists of the androgen receptor (AR) signaling pathway using the MDA cell line (AID 743040; further: nearly all actives have a fitted effect of over 20% in size). Put shortly:
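MDA-kb2 breast carcinoma cells carrying MMTV-luciferase (responsive to AR and GR), plated 5 h then treated 16 h with compounds at 37C, 0% CO2. Read-out was ONE-Glo luminescence after 30 min at room temperature.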

For assay [20] the target is unchanged. In words: qHTS assay to identify small molecule antagonists of the androgen receptor (AR) signaling pathway using the MDA cell line (AID 743042; further: nearly all actives have a fitted effect of over 55% in size). In short, it runs like this: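 MDA-kb2 breast carcinoma cells carrying MMTV-luciferase (AR/GR responsive) were co-treated with compounds and the agonist R1881 for 16 h at 37C. Inhibition read as ONE-Glo luminescence; CellTiter-Fluor fluorescence measured in parallel for cytotoxicity.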

Inconclusive results are not listed. Calls of active or inactive are those of the source. Unless noted, the call rests on the fitted dose curve; in most records, active means well fitted curve in the direction sought with a large enough effect in the repeat runs; inconclusive means weak or mixed curves; inactive means no such curve, though single readings can be large; an effect the other way counts as inactive or inconclusive.

Chain of Androgen receptor (Homo sapiens) (P10275 whole entry, looked up): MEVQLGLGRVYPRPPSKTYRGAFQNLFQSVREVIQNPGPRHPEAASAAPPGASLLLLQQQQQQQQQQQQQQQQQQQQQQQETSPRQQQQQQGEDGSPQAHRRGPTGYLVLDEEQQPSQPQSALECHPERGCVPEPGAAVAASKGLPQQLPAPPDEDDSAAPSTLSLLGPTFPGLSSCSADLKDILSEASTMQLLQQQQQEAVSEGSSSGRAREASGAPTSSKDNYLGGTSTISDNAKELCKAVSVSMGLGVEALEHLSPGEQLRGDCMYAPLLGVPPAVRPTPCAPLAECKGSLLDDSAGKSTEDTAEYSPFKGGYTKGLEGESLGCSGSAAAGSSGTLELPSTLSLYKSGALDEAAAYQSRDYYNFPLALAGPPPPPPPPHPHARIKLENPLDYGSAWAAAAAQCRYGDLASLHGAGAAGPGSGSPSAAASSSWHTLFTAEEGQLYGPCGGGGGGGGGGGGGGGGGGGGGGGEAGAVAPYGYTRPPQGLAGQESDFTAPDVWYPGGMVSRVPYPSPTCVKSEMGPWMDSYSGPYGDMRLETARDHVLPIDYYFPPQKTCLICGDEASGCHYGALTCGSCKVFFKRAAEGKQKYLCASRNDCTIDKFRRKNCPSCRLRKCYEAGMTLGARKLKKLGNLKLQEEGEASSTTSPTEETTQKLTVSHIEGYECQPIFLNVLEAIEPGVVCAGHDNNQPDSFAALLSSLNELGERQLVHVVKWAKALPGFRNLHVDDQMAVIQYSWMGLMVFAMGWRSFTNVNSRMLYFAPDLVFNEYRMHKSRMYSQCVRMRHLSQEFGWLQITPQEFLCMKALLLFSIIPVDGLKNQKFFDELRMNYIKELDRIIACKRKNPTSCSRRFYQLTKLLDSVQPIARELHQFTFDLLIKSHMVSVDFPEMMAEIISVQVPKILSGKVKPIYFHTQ

Take `CCCCCCCCCCCC[n+]1ccc2ccccc2c1`: the call in assay [1], in assay [3], in [4] and in assay [5] was inactive. For the same compound, the Potency result in assay [2], in assay [6], in [7] and in assay [8] was “inactive” each time. The Potency in assay [9] is 9.52 µM (active); in assay [10], 0.298 µM (active); in [11] it was 0.266 µM (active); in assay [12], 3.01 µM (active); in assay [13], 5.96 µM (active).
As for `CC(O)(c1ccc(Cl)cc1)c1ccc(Cl)cc1`, the call in assay [1], in [3], in assay [4] and in assay [5] was inactive. The Potency entry in assay [2], in assay [6], in assay [7], in [14] and in assay [13] was “inactive” throughout.
`CN1C(C(=O)Nc2ccccn2)C(=O)c2sc(Cl)cc2S1(=O)=O` (stereo unspecified): the compound was classed as inactive in assay [1], in [3], in assay [4] and in assay [5]. For the same compound, the Potency entry in assay [2], in [6], in assay [7], in [8], in assay [9] and in [11] was “inactive” each time. In addition, the Potency entry in assay [12] and in [13] was “inactive” throughout.
As to `CNCCC=C1c2ccccc2CCc2ccccc21`, the compound was called inactive in assay [1], in assay [3], in assay [4] and in [5]. Further, the Potency result in assay [2], in assay [6], in assay [7] and in assay [15] was “inactive” each time.
`Cc1ccc(Cl)c(N)c1Cl`: the call in assay [1], in assay [3], in [4] and in assay [5] was inactive. In addition, the Potency entry in assay [2], in assay [6], in [7], in [8], in assay [9] and in assay [11] was “inactive” throughout. In addition, the Potency result in assay [12] and in assay [13] was “inactive” in each case. The figures for the Potency in assay [16] and in assay [10] were 61.1 µM (active) and 68.6 µM (active), respectively.
Consider `Clc1nc(C(Cl)(Cl)Cl)c(Cl)c(Cl)c1Cl`, for which the result in [1], in assay [3], in [4] and in assay [5] was inactive. For the same compound, the Potency result in assay [2], in assay [6], in assay [7] and in [8] was “inactive” each time. The Potency in assay [10] is 19.3 µM (active); in assay [11], 27.3 µM (active).
With `CC[C@H](C)C(=O)O[C@H]1CCC=C2C=C[C@H](C)[C@H](CC[C@@H]3C[C@@H](O)CC(=O)O3)[C@H]21`, the compound was called inactive in assay [1], in assay [3], in [4] and in assay [5]. In addition, the Potency result in assay [2], in assay [6], in assay [7], in assay [8], in assay [9] and in assay [18] was “inactive” each time. In addition, the Potency entry in assay [19], in [13] and in [20] was “inactive” in each case. The results for the Potency in assay [16], in assay [10] and in assay [17] were 2.98 µM (active), 2.37 µM (active) and 15.1 µM (active), respectively.
As for `O=P(O)(O)OP(=O)(O)OP(=O)(O)O`, the call in [1], in assay [3], in [4] and in assay [5] was inactive. Besides, the Potency entry in assay [2], in assay [6], in [7], in assay [14], in [15] and in [9] was “inactive” in each case. In addition, the Potency entry in assay [16], in assay [10], in assay [17], in assay [19], in assay [13] and in assay [20] was “inactive” in each case.
For the compound `CO/N=C(\C(=O)N[C@@H]1C(=O)N2C(C(=O)O)=C(CSc3nc(C)c(CC(=O)O)s3)CS[C@H]12)c1csc(N)n1`, the call in [1], in assay [3], in [4] and in assay [5] was inactive. The Potency result in [2], in assay [6], in [7], in assay [14], in assay [9] and in assay [16] was “inactive” throughout. Besides, the Potency result in [11], in assay [12] and in assay [13] was “inactive” each time.

The record behind these values is PubChem BioAssay (Tox21).
